# An excerpt weighted towards active compounds, which were near 3.4% of everything screened.
# esBAF inh = Bmi1 luciferase reporter increase in mESCs, primary screen, esBAF inhibitor project, mouse ES cells, Bmi1 luciferase knock-in, single point | 24 h; 100% = twice the neutral-well signal | AID 602393, 2012 | reporter increase, % at 12.5 µM | 350,000 compounds, 2% hits; in the data active = activation above about 40%;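 note: 0% = median of the plate's neutral control wells and 100% = double that signal; a rise in the Bmi1 reporter signal indicates esBAF inhibition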
# Env fusion inh = inhibitors of HIV-1 Env-driven cell-cell fusion, primary screen, HeLa-JRFL effector, CEM21 target cells, luciferase. inhibition, % at 12.3 µM. 360,000 compounds, 1.1% hits;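 active = mean replicate inhibition score of at least 50 and every replicate individually at or above 50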;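 note: 0% = plate neutral controls and 100% = maraviroc near 300 nM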
# miR-122 sensor = miR-122 Renilla sensor signal increase in Huh7, primary screen, miR-122 inhibitor project, cell-based, single point, plate reader | Huh7 miR-122 Renilla luciferase sensor, 48 h; neutral wells = 0, positive control = 100 | 340,000 compounds, 0.3% hits | activation (reporter increase), % at 12.5 µM | AID 602342, 2012;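 active = mean replicate activation score at least 90 and every replicate individually at or above 90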;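 note: higher luciferase means less miR-122 activity so hits act as miR-122 inhibitors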
# Wnt act = Wnt/beta-catenin pathway activators, primary screen, cell-based, plate reader, single point; Wnt/beta-catenin reporter cell assay, activator; activation, % at 9.35 µM; 300,000 compounds, 1.2% hits; AID 743398, 2014; in the data active = activation above about 30%, passing the limit was not always enough;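 note: 0% = neutral control wells and 100% = positive control wells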
# MITF act = activators of MITF-driven TRPM1 promoter reporter, primary screen, cell-based, SK-MEL-5, luciferase, single point. activation, % at 12.5 µM. SK-MEL-5 TRPM1-promoter luciferase, 24 h; % of positive control, neutral wells = 0. AID 588334, 2011. 300,000 compounds, 0.75% hits;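 active = mean activation of at least 80% with every replicate also reaching 80%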;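 note: 0% = neutral control wells and 100% = parthenolide positive control wells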
# An asterisk follows results filed as active; ? = inconclusive; . = no result given; [ ] = another dose, or the depositor's remark.
SMILES,esBAF inh,Env fusion inh,miR-122 sensor,Wnt act,MITF act
Cc1ccc(S(=O)(=O)N2CCCC(C(=O)Nc3ccc(NC(=O)c4ccccn4)cc3)C2)cc1 (stereo unspecified),26,-46,-7,60*,37
Cc1cccc(C(=O)Nc2ccc3c(c2)ncn3C)c1,2,-17,12,22,125*
CCCCC(O)(CCCC)C(=O)NN(C(=O)OCC)c1ccccc1,.,-43,.,-3,-7
Cc1cc2nccc(-c3ccccn3)n2n1,12,18,-2,15,-7
CO[C@H]1CN(C)C(=O)c2ccc(NC(C)=O)cc2OC[C@@H](C)N(C(=O)c2cccnc2)C[C@@H]1C,-1,.,7[16.7 µM],.,.
CC(=O)Oc1ccc(C)cc1-n1nc2ccccc2n1,40,-88,4,77*,.
C[C@@H]1CN([C@H](C)CO)C(=O)Cc2cc(NC(=O)C3CCCCC3)ccc2O[C@H]1CN(C)C(=O)Nc1ccc2c(c1)OCO2,52*,.,-3[16.7 µM],.,.
O=C(Nc1ccccc1F)N1C[C@@H]2[C@H](c3ccccc31)[C@@H](CO)N2C(=O)c1ccccc1F,29,.,50[16.7 µM],.,.
COCCn1c(/C=C/c2ccccc2)nc2ccccc21,37*,-47,.,13,97*
Cc1ccc(-c2csc(C(C#N)=C3CCCC3)n2)cc1,49*,.,-1,23,98*
O=C(Cc1ccccc1)NC(=S)Nc1ccc2oc(-c3ccccc3F)nc2c1,7,.,0,.,125*
O=C(Nc1ccc2c(c1)OCCO2)c1ccc(Br)o1,17,-215,4,55*,48
Cc1noc(C)c1NC(=O)N(C)C[C@@H]1Oc2ncc(C#CC3CC3)cc2C(=O)N([C@@H](C)CO)C[C@H]1C,52*,-13[16.7 µM],7[16.7 µM],.,.
COc1ccc(NC(=O)c2ccccc2SC)c(OC)c1,.,-26,.,5,11
Cc1ccc(NC(=O)NCCN2C(=O)C3C4C=CC(C4)C3C2=O)cc1 (stereo unspecified),20,-45,-6,22,47
C[C@@H]1CCCCO[C@H](CN(C)C(=O)Nc2cccc3ccccc23)[C@H](C)CN([C@@H](C)CO)C(=O)c2cc(NC(=O)Nc3ccc(F)cc3)ccc2O1,5,0[16.7 µM],-6[16.7 µM],.,.
COc1cccc(-c2nc(=S)c3c(o2)CCCC3)c1,.,-145,.,11,.
O=S(=O)(N[C@H]1CC[C@@H](CCn2cc(-c3cccnc3)nn2)O[C@H]1CO)c1ccc(F)cc1,4,-24[16.7 µM],.,.,.
O=C(Cc1ccccc1[N+](=O)[O-])NCc1ccc(Cl)cc1,.,.,-3,.,29
CCOC(=O)C(C)N1C(=O)S/C(=C/c2cc(C)n(-c3ccncc3)c2C)C1=O (stereo unspecified),10,8,2,1,0
CNc1cc(-c2cnn(CC(C)C)c2)ncn1,51*,-20,-2,?,.
Cc1noc(C)c1S(=O)(=O)N(C)C[C@@H]1Oc2ccc(NC(=O)Nc3cccc4ccccc34)cc2CC(=O)N([C@@H](C)CO)C[C@H]1C,-2,10[16.7 µM],-9[16.7 µM],.,.
CCCC#Cc1ccc2c(c1)O[C@@H](CN(C)S(=O)(=O)c1cccc(F)c1)[C@@H](C)CN([C@H](C)CO)S2(=O)=O,-10,64*[16.7 µM],62[16.7 µM],.,.
O=C(NC(=S)Nc1ccc(Cl)cn1)c1cccs1,72*,.,1,17,16
Cc1noc(C)c1S(=O)(=O)Nc1ccc2c(c1)C(=O)N([C@H](C)CO)C[C@@H](C)[C@H](CN(C)Cc1ccc(C(F)(F)F)cc1)O2,-4,5[16.7 µM],-2[16.7 µM],.,.
Cc1nc(SCC(=O)N2CCOCC2)c2c(C)c(C)sc2n1,-1,18,.,-2,-9
Cc1ccc(NC(=O)CCNS(=O)(=O)c2cc(Br)cnc2N)cc1Cl,.,32,58,-2,-5
Cc1ccc(S(=O)(=O)c2c(N)n(CCCO)c3nc4ccccc4nc23)cc1,.,.,23,.,-2
Cc1cc(Cl)ccc1OCC(=O)N1CCCN(C(=O)COc2ccc(Cl)cc2C)CC1,.,115*,.,-9,7

# Source: PubChem (Broad Institute)
